Several values for one entry are separate records, joined by “and”; a condition that tells them apart may be missing. Equal values may be shown once. The whole screen tested about 2,100 compounds, of which about 940 (45%) were called active. Another 48% or so got no clear call; they are omitted. The set was probably picked from earlier hits. The list shows a part of the results. Values without a mark were called inactive. Calls come from the whole dose curve; as a rule, active = well fitted inhibition curve with a large enough effect; inconclusive = small, poorly fitted or top-dose-only effect; inactive = no such curve, though single readings can be large or run the other way.
Assay: Confirmatory qHTS for Inhibitors of ATXN expression; note: nearly all actives have a fitted effect of over 65% in size;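 for activity change, negative = inhibition: 0% = DMSO vehicle wells and -100% = medium-only wells without cells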
Settings: ATXN2-luciferase reporter cells, luminescence, 24 h; series mostly up to 11.5 µM; activity change, negative = inhibition: at the top concentration
Outline: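 Cells carrying ATXN2-luciferase reporter exposed 24 h at 37 C to compound. Viability then read by CellTiter-Fluor (25 uM GF-AFC, 30 min), followed by SteadyGlo luminescence; medium-only wells set 100% inhibition.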
Potency is the fitted concentration of half-maximal effect.

Compound	activity change, negative = inhibition	Potency
O=C(N/N=C/c1ccccc1O)C1SCCCS1		14.1 µM (active)
COc1cc2c3nnc(-c4ccc(F)cc4)c-3cn(Cc3ccc(F)cc3)c2cc1OC		2.82 µM (active)
Cc1cc(C(=O)N/N=C/c2ccc([N+](=O)[O-])s2)n[nH]1		8.91 µM (active)
C=CCc1cccc(/C=N/NC(=O)CNc2ccccc2OC)c1O		5.01 µM (active)
COc1cc(/C=C/CN2CCC(C(=O)NC(c3ccc(F)cc3)c3ccc4ccccc4n3)CC2)ccc1OC(C)=O (configuration not stated)		17.8 µM (active)
COc1cccc(N2CCN(c3nc(-c4ccccc4C)cc(=O)[nH]3)CC2)c1		0.398 µM (active)
Cc1cc(OCc2nc(N)nc(N)c2-c2ccc(Cl)c(Cl)c2)ccc1[N+](=O)[O-]		2.51 µM (active)
C[n+]1c2cc(N)ccc2cc2ccc(N)cc21		4.47 µM (active) and 3.55 µM (active)
O=[N+]([O-])c1cc(CN2CCN(c3ccccc3)CC2)c(O)c2ncccc12		3.16 µM (active)
CCOC(=O)Cn1cc(C(=O)c2ccco2)c2ccccc21	2.65%	
CC(C)C(=O)NC(c1cccc([N+](=O)[O-])c1)c1ccc2cccnc2c1O (configuration not stated)		2.24 µM (active)
CCOC(=O)N1CCN(Cc2cc(Cl)c3cccnc3c2O)CC1		1.58 µM (active)
O=C(Nc1nc(-c2ccccn2)cs1)c1ccccc1-n1cnnn1		2 µM (active)
COc1ccc(-c2cc(C3CCN(c4ccc(C(C)=O)cc4[N+](=O)[O-])CC3)[nH]n2)cc1		15.8 µM (active)
CC(Nc1ccccc1CO)C(=O)Nc1cccc(Cl)c1Cl (configuration not stated)		2.24 µM (active)
CN(CC(=O)Nc1cccc(F)c1)CC(=O)Nc1cccc2ccccc12	-23.6% [at 57.5 µM]	
CCCCCc1ccc(OCCC[n+]2ccccc2)c(CCCCC)c1		14.1 µM (active)
O=c1c2ccc(Cl)cc2nc(-c2cccc(C(F)(F)F)c2)n1O		2.51 µM (active)
CCCCn1c(/C=N/Nc2nc3ccccc3[nH]2)nc2ccccc21	-15.3%	
CCCc1nc(NC2CCCCC2)c(C#N)c2c1COC(C)(C)C2	4.81%	
COc1cccc(CNCCc2c[nH]c3ccccc23)c1OCc1ccc(F)cc1		3.98 µM (active)
O=C(CSc1n[nH]c(-c2ccccn2)n1)Nc1ccc(Cl)cc1		1.26 µM (active)
NS(=O)(=O)c1ccc(Sc2nc3ccccc3s2)c([N+](=O)[O-])c1		2.24 µM (active)
Cc1nc(C(F)(F)F)c(C(=O)N/N=C(\N)c2ccccn2)s1		14.1 µM (active)
Cc1ccc2nc(NNC(=O)c3ccc(S(=O)(=O)N4CCc5ccccc5C4)cc3)sc2c1		2.51 µM (active)
Cc1cc(/C=N/n2c(COc3ccccc3)nc3ccccc3c2=O)c(O)c([N+](=O)[O-])c1		7.94 µM (active)

Compound	activity change, negative = inhibition	Potency
O=C(CNC(=O)c1cccc(F)c1)N/N=C/c1cc(Br)ccc1OC(=O)/C=C/c1ccco1		7.94 µM (active)
O=C(CSc1n[nH]c(-c2ccccn2)n1)Nc1ccc(F)cc1		8.91 µM (active)
COc1ccc(C(NC(C)=O)c2cc(Cl)c3cccnc3c2O)cc1 (configuration not stated)		1.78 µM (active)
CC(=O)NC(c1ccc(C(C)C)cc1)c1ccc2cccnc2c1O (configuration not stated)		0.631 µM (active)
CCOc1ccc(CCNC(=O)c2ccc(OCc3c(C)noc3C)cc2)cc1OCC	-13.2%	
O=C(NC(Nc1nc2ccc([N+](=O)[O-])cc2s1)(C(F)(F)F)C(F)(F)F)c1ccccc1		0.355 µM (active)
Cc1ccccc1C(=O)/C(C#N)=N/Nc1c(C)n(C)n(-c2ccccc2)c1=O		3.55 µM (active)
N#C/C(=C\C=C\c1ccccc1[N+](=O)[O-])C(=O)NCc1ccccc1		2.82 µM (active)
COc1cc(OC)c2cc(C(=O)N/N=C/c3cccc(OC)c3O)[nH]c2c1		3.55 µM (active)
Cc1cc(C(=O)N/N=C/c2cc(Br)cc(Br)c2OC(=O)c2cccc(F)c2)n[nH]1		3.16 µM (active)
O=C(N/N=C\c1c(O)ccc2ccccc12)c1ccc(Cn2cccn2)o1		0.708 µM (active)
Cc1cc(C)nc(/N=C(\N)Nc2ccc(C(C)C)cc2)n1		2.24 µM (active)
COc1cccc(/C=N/NC(=O)CSc2ccccc2C)c1O		12.6 µM (active)
O=C(NCc1ccco1)c1ccc(-c2cccc(Cl)c2)o1	40.1% [at 57.5 µM]	
Cc1cccc2c1-c1sc(C(=O)Nc3ccccc3N3CCN(C)CC3)cc1CO2		25.1 µM (active)
O=c1nc(N/N=C/c2ccccn2)cn[nH]1		28.2 µM (active)
COC(=O)[C@H]1C[C@H](OC(=O)NC2CC2)[C@@]2(O)CN(S(=O)(=O)c3ccc(C)cc3)CC2[C@H]1C(=O)OC (some centres not stated)	11.1%	
O=C(N/N=C/c1cc(Cl)ccc1O)c1ccccc1Br		3.98 µM (active)
COc1ccc(S(=O)(=O)N(C)C)cc1NC(=O)C1CCN(c2ncnc3sc(C)c(C)c23)CC1		22.4 µM (active)
O=C(Nc1ccc(NC(=O)c2ccco2)cc1)c1ccc2c(c1)OCCO2		14.1 µM (active)
CCN(CC)S(=O)(=O)c1cccc(NC(=O)Nc2cccc(C(F)(F)F)c2)c1		1.78 µM (active)
CCCCC(=O)NC(c1ccc(N(CC)CC)cc1)c1ccc2cccnc2c1O (configuration not stated)		0.355 µM (active)
CN(c1ccccc1)S(=O)(=O)c1ccc(C(=O)Nc2nnc(-c3ccc(F)cc3)o2)cc1		15.8 µM (active)
Cc1nc2ccc(NC(=O)c3ccc(S(=O)(=O)N(C)c4ccccc4)cc3)cc2s1		2.24 µM (active)
Cc1c(OCC(=O)NC2CC(C)(C)NC(C)(C)C2)ccc2c1oc(=O)c1ccccc12		2.82 µM (active)
C/[N+]([O-])=C\c1cccc(OCCN2CCN(c3ncc(C(F)(F)F)cc3Cl)CC2)c1	-26.9%	
